Sampled rows, rich in hits. Any-hit rate of the full collection: about 3.4%.
MEKK2mut PB1 HTS – signal of MEK5 binding to mutant human MEKK2 PB1 domain | bead flow cytometry, Alexa488-MEK5 binding to MEKK2 mutant | percent response, % at 10 µM | 290,000 compounds, 0.35% hits; in the data active = percent response above about 24%, passing the limit was not always enough
TMEM16A act – mouse TMEM16A channel activation, primary screen. Q8BHY3. HEK293 TMEM16A/YFP-H148Q/I152L, iodide quench fluorescence; hits give low values. B-score at 10 µM. 340,000 compounds, 0.3% hits;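 active = fluorescence-ratio B-score plate-corrected deviation score at least 3 library SD below zero, with starting fluorescence score within 5 deviations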;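 also: channel opened by trigger with iodide after compound preincubation; score built on the fluorescence ratio of max minus min over baseline; more negative score means more quench and so TMEM16A activation or potentiation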
MEKK2wt PB1 HTS – raises or lowers MEK5 binding to wildtype human MEKK2 PB1 domain | bead flow cytometry, Alexa488-MEK5 binding to MEKK2 WT; actives lie on both sides | binding response (% of control), % at 10 µM | 290,000 compounds, 1.1% hits | AID 1531; in the data active = binding response below about 67% or above about 130%
ANO1 block – inhibitors of mouse TMEM16A calcium-activated chloride channel; HEK293 TMEM16A/YFP iodide influx fluorescence, ionomycin; normalized B-score (activity score, 25-100; higher = stronger inhibition) at 10 µM; 310,000 compounds, 1.2% hits; AID 588511;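 active = ratio plate-corrected score three or more library SD toward inhibition, starting fluorescence score within five deviations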;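 also: score derived from kinetic fluorescence span divided by baseline fluorescence per well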
NTR1 agonist – NTR1 (human) agonism; P30989; NTR1-U2OS beta-arrestin-GFP spot imaging, agonist mode; activation, % at 20 µM; 330,000 compounds, 0.17% hits; AID 493036;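 active = activation at or above 40% of the spot to cytoplasm intensity ratio, with at least 20 cells analyzed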
Target sequence (P30989 whole entry, looked up): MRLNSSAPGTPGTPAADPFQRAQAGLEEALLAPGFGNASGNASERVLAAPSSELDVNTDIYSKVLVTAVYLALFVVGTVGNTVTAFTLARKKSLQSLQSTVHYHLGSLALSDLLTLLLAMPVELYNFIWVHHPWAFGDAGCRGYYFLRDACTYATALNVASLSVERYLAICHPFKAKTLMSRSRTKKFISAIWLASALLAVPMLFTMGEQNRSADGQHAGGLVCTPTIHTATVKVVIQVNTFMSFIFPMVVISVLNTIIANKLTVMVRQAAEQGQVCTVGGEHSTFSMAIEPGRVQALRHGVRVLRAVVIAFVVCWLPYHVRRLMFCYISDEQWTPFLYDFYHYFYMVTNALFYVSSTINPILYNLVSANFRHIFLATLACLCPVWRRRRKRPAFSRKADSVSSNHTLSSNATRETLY
MEKK3 PB1 HTS – modulators (inhibitors or enhancers) of MEK5 binding to human MEKK3 PB1 domain | Q99759 | bead-based flow cytometry, Alexa488-MEK5 binding to MEKK3; actives lie on both sides; 0 = blocked by unlabeled MEK5, 100 = vehicle | binding response (% of control), % at 10 µM | 290,000 compounds, 1.4% hits | AID 1529;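 active = binding response more than 3 SD above or below the average of its plate-row segment, actives on both sides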;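 also: Alexa488 bead fluorescence after subtracting the streptavidin-only scavenger bead signal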
MEKK2wt confirm – raises or lowers MEK5 binding to wildtype human MEKK2, retest. shares compounds with MEKK3 PB1 HTS. bead flow cytometry, Alexa488-MEK5 binding to MEKK2 WT; actives lie on both sides. binding response (% of control), % at 10 µM. 5,900 compounds, 2.4% hits; in the data active = binding response below about 16% or above about 210%; inactive = in between
MEKK2mut-MEK5 – signal of MEK5 binding to mutant human MEKK2, retest; AID 1893; bead flow cytometry, Alexa488-MEK5 binding to MEKK2 mutant; percent response, % at 10 µM; 5,900 compounds, 2% hits; shares compounds with MEKK3 PB1 HTS; in the data active = percent response mostly above about 71%, no sharp cut-off; inactive = mostly below about 38%;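 also: higher means compound restores mutant binding toward wildtype level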
MEKK3 confirm – confirmation of inhibitors of MEK5 binding to human MEKK3. shares compounds with MEKK3 PB1 HTS. bead flow cytometry, Alexa488-MEK5 binding to MEKK3; hits give low values. binding response (% of control), % at 10 µM. 5,900 compounds, 1.8% hits. AID 1894;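 active = binding response below 72% of control, or above a set upper limit, though filed actives all read lower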;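 also: lower values mean stronger disruption of MEK5 binding to MEKK3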
A number is an active result; [ ] = dose if it differs, or a comment.

Screening Cc1ccc(NC(=O)C(NC2CCCC2)c2ccccc2)cc1Cl (stereo unspecified) returned MEKK2mut PB1 HTS inactive, TMEM16A act inactive, MEKK2wt PB1 HTS 142.0, ANO1 block inactive, NTR1 agonist inactive, MEKK3 PB1 HTS inactive, MEKK2wt confirm inactive, MEKK2mut-MEK5 inactive and MEKK3 confirm inactive.
COc1ccccc1OCCNS(=O)(=O)c1ccc2oc3ccccc3c2c1 was read as MEKK2mut PB1 HTS inactive, TMEM16A act inactive, MEKK2wt PB1 HTS inactive, ANO1 block inactive, NTR1 agonist inactive, MEKK3 PB1 HTS 138, MEKK2wt confirm inactive, MEKK2mut-MEK5 inactive and MEKK3 confirm inactive.
For C=CCn1c(C)cc(C(=O)CSc2nc3ccccc3c(=O)[nH]2)c1C the results were MEKK2mut PB1 HTS inactive, TMEM16A act inactive, MEKK2wt PB1 HTS inactive, ANO1 block inactive, NTR1 agonist inactive and MEKK3 PB1 HTS inactive.
`COc1ccc(CCN2C(=O)C(Oc3ccccc3)C2c2ccc3c(c2)OCO3)cc1` (stereo unspecified) gave MEKK2mut PB1 HTS inactive, TMEM16A act inactive, MEKK2wt PB1 HTS inactive, ANO1 block inactive, NTR1 agonist inactive, MEKK3 PB1 HTS 150, MEKK2wt confirm inactive, MEKK2mut-MEK5 inactive and MEKK3 confirm inactive.
For COc1ccc(Cn2c(-c3ccco3)nc3c(c(=O)c4ccccc4n3C)c2=O)cc1 the results were MEKK2mut PB1 HTS inactive, TMEM16A act inactive, MEKK2wt PB1 HTS inactive, ANO1 block inactive, NTR1 agonist inactive, MEKK3 PB1 HTS 136, MEKK2wt confirm inactive, MEKK2mut-MEK5 inactive and MEKK3 confirm inactive.
C[C@H](NC(=O)c1cc2cc(Cl)ccc2n1C)C(=O)N[C@@H](C(=O)O)c1ccccc1 was read as MEKK2mut PB1 HTS inactive, TMEM16A act inactive, MEKK2wt PB1 HTS inactive, ANO1 block inactive, NTR1 agonist inactive and MEKK3 PB1 HTS inactive.
O=C(CCC(=O)Nc1ccccc1Cl)NNC(=O)C1CCCCC1 was read as TMEM16A act inactive and NTR1 agonist inactive.
`Fc1ccccc1-c1cc2ncccc2cn1` gave TMEM16A act inactive and NTR1 agonist inactive.
`Cn1c(=O)[nH]c(=O)c2[nH]c(N(Cc3ccccc3)Cc3ccccc3)nc21` gave MEKK2mut PB1 HTS inactive, TMEM16A act inactive, MEKK2wt PB1 HTS inactive, ANO1 block inactive, NTR1 agonist inactive, MEKK3 PB1 HTS 122, MEKK2wt confirm inactive, MEKK2mut-MEK5 inactive and MEKK3 confirm inactive.
Cn1cc2cc([N+](=O)[O-])ccc2n1 was read as MEKK2mut PB1 HTS inactive, TMEM16A act inactive, MEKK2wt PB1 HTS inactive, ANO1 block inactive, NTR1 agonist inactive and MEKK3 PB1 HTS inactive.
For O=C(CCc1nc(-c2ccccc2F)no1)NC1CCN(Cc2ccccc2)CC1 the results were MEKK2mut PB1 HTS 24.0, TMEM16A act inactive, MEKK2wt PB1 HTS inactive, ANO1 block inactive, NTR1 agonist inactive, MEKK3 PB1 HTS inactive, MEKK2wt confirm inactive, MEKK2mut-MEK5 inactive and MEKK3 confirm inactive.
For CCCCOc1ccc(Cl)cc1Nc1nc(NCCO)nc(N2CCCC2)n1 the results were MEKK2mut PB1 HTS inactive, TMEM16A act inactive, MEKK2wt PB1 HTS 141, ANO1 block inactive, NTR1 agonist inactive, MEKK3 PB1 HTS inactive, MEKK2wt confirm inactive, MEKK2mut-MEK5 inactive and MEKK3 confirm inactive.
